Compound activity as filed in PubChem.
An excerpt weighted towards active compounds, which were near 21% of everything screened.
NS1 inh: qHTS Assay for Inhibitors of Influenza NS1 Protein Function; 270,000 tested, 0.4% active; Potency, µM (doses to about 46.1 µM), for inactives: at the highest dose activity, positive = more growth; AID 2326, 2010; further: potency means the concentration at half of the fitted maximal effect; actives are rising curves; nearly all actives have a fitted effect of over 50% in size
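S. cerevisiae expressing influenza A NS1, grown in glucose, washed, then diluted 1:100 into pH 6.0 -URA galactose medium with 23 nl compound. Growth recovery read as OD600; NS1-free strain serves as control.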
Pf growth 48h: Primary qHTS for delayed death inhibitors of the malarial parasite plastid, 48 hour incubation. P. falciparum luciferase growth in erythrocytes, 48 h. Potency, µM (series often up to 28.7 µM), without a hit: top-dose activity change, negative = inhibition, hits mostly inhibitors. 310,000 tested, 5.9% active. AID 504832, 2011; active means well fitted inhibition curve with a large enough effect; inconclusive means small, poorly fitted or top-dose-only effect, or another doubt; inactive means no such curve, though single readings can be large or run the other way; further: potency means the concentration at half of the fitted maximal effect; on the % scale 0 is the no-effect control and ±100 the full control effect
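A one-generation exposure of luciferase-tagged malaria parasites in RPMI 1640/Albumax erythrocyte culture, 37 C and 5% CO2. Inhibition is inferred from decreased luminescence after adding detection reagent.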
Shiga inhibitor: A qHTS for Small Molecule Inhibitors of Shiga Toxin; AID 2315, 2010; inhibition, % at 38.7 µM; Vero cells, Shiga toxin protein synthesis inhibition reporter; 290,000 tested, 9.2% active; in the data active means inhibition mostly above about 28%, no sharp cut-off; inactive means mostly below about 43%; further: 0% is about no effect
CHX counter: Cycloheximide Counterscreen for Small Molecule Inhibitors of Shiga Toxin. cell reporter, cycloheximide protein synthesis inhibition counterscreen. max response, %. 300,000 tested, 12% active. AID 2314, 2010; in the data active means max response mostly above about 13%, no sharp cut-off; inactive means mostly below about 14%; further: read at 38.3 µM for the half of the compounds with a filed dose; 0% is about no effect
Pf growth 96h: Primary qHTS for delayed death inhibitors of the malarial parasite plastid, 96 hour incubation; AID 504834, 2011; 320,000 tested, 6.9% active; Potency, µM (titrated, usually from 28.7 µM), without a hit: top-dose activity change, negative = inhibition, usual class: inhibitors; P. falciparum luciferase reporter growth, 96 h; active means well fitted inhibition curve with a large enough effect; inconclusive means small, poorly fitted or top-dose-only effect, or another doubt; inactive means no such curve, though single readings can be large or run the other way; further: potency means the concentration at half of the fitted maximal effect; on the % scale 0 is the no-effect control and ±100 the full control effect
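Delayed-death screen, second-generation endpoint: infected erythrocytes, 2% hematocrit, 0.05% parasitemia final; 96 hours at 37 C, 5% CO2; luciferase detection reagent; luminescence decrease equals reduced growth.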
SARS PLP yeast: qHTS of Yeast-based Assay for SARS-CoV PLP. S. cerevisiae expressing SARS-CoV PLpro, growth rescue. Potency, µM (top dose mostly 32.9 µM), for the others: at the highest dose activity, positive = growth rescue, hits mostly activators. 330,000 tested, 0.19% active. AID 485353, 2010; further: potency means the concentration at half of the fitted maximal effect; 0% is about no effect; nearly all actives have a fitted effect of over 55% in size
An asterisk follows results filed as active; i = inactive; ? = inconclusive; . = no result shown; [ ] = remark or other dose. Unless noted, the call rests on the fitted dose curve.

SMILES	NS1 inh	Pf growth 48h	Shiga inhibitor	CHX counter	Pf growth 96h	SARS PLP yeast
Cc1cc(=O)[nH]c(-c2ccccc2OC(F)(F)F)n1	-2.9%	0.0%	-1.9	-2.5	0.1%	1.1%
CC(C)Cc1nnc(NC(=O)C2CCCC2)s1	14.5%	27.3%	43.9	24.1*	36.4%	1.8%
Cc1cccc(NC(=S)NC2CCSc3ccccc32)c1 (configuration not stated)	16.8%	11.7µM*	22.3	10.5	?	19.6%
O=C1CC(SCCO)C(=O)N1c1ccc(Oc2ccccc2)cc1 (configuration not stated)	-15.5%	92.8%	12.1	-1.0	9.3%	-29.2%
CCOC(=O)c1cnc2c(OC)cccc2c1N1CCN(c2ccccn2)CC1	-6.5%	13.2%	-8.1	-0.8	44.0%	-0.7%
Clc1ccc(-c2nnc(N3CCOCC3)o2)cc1	1.7%	76.6%	90.3*	30.9*	41.1%	-1.1%
COc1cc(NC(=O)CCc2c(C)nn(-c3ccc(N4CCOCC4)nn3)c2C)cc(OC)c1OC	-5.9%	?	1.8	1.6	5.6%	-1.4%
NC/C=C/C(=O)O	0.7%	12.6%	.	.	12.1%	.
CCSCCOC(=O)C1=C(C)NC2=C(C(=O)CCC2)C1c1coc2ccccc2c1=O (configuration not stated)	-17.0%	?	-4.3	11.9	?	1.9%
Cc1ccc(C(=O)NCc2ccco2)cc1S(=O)(=O)N1CCCC1	7.3%	11.7µM*	6.4	-1.9	26.6%	4.0%
COc1ccc(S(=O)(=O)N2CCCCC2)cc1NC(=O)c1ccc(CS(C)(=O)=O)cc1	.	?	.	.	-43.9%	-2.9%
C=CCN1C(=O)/C(=C\c2cccc(OC(=O)c3ccco3)c2)SC1=S	-4.9%	-19.8%	-6.3	-1.4	14.4%	4.4%
COc1ccc(CCN2C(=S)N(C)C(=O)C2CC(=O)Nc2ccc(F)cc2)cc1 (configuration not stated)	2.9%	?	-8.6	-2.5	13.1µM*	-0.5%
COc1nc(-c2cccc([N+](=O)[O-])c2)nc2ccccc12	-4.0%	32.0%	-5.1	-2.1	0.0%	0.0%
CCCCn1cnc2sc(-c3ccccc3)cc2c1=O	-17.6%	102.0%	98.3*	38.4*	i	-16.9%
Clc1ccc(-c2nc3ccncc3[nH]2)cc1	-8.3%	?	58.5*	81.8*	20.7%	-55.6%
CC(C)N=C1NN=C(c2ccc(F)cc2)CS1	.	i	80.1*	17.9*	233.2%	-3.6%
O=C(CCc1ccccc1)c1ccc2c(c1)OCCCO2	-14.3%	?	125.0*	69.2*	.	-15.0%
O=C(NCCSCc1ccccc1)c1ccc(C2SCC(=O)N2Cc2ccccc2)cc1 (configuration not stated)	23.4%	.	-5.7	-1.6	7.38µM*	2.3%
CCOC(=O)c1c(CSc2ccccc2)n(C)c2cc(Br)c(OCC(O)CNC(CO)(CO)CO)cc12 (configuration not stated)	4.3%	11.7µM*	-2.4	-3.4	13.1µM*	21.0%
Cc1ccc(S(=O)(=O)CCC(=O)NC2CCCC2)cc1	10.5%	13.2%	-8.0	-1.1	-17.7%	-3.3%
COc1ccc(OC)c(/C=C/C(=O)NC2=NCCS2)c1	14.6%	43.1%[1.15 µM]	32.8	17.5	?	-0.1%
COc1ccc(/C=C/C(=O)Nc2ccc(S(=O)(=O)N3CCOCC3)cc2)c(OC)c1	.	9.28µM*	.	.	9.28µM*	0.2%
CCN1CCN(C(=O)c2oc(=O)c3ccccc3c2-c2ccc(C)cc2)CC1	-9.9%	?	-8.4	-5.7	4.65µM*	-12.7%
CC(C)n1cnc2c(NCc3ccccc3)cc(N[C@H](C)CO)cc21	.	.	.	.	.	11.7%
CCOC(=O)[C@H]1[C@H]2COc3ccccc3[C@@H]2N2C(=O)c3cc(C)ccc3NC(=O)[C@@]12C	.	?	.	.	13.1µM*	-6.4%
Cc1ccc2c(CC(=O)Nc3c(C(=O)c4ccc(F)cc4)oc4ccccc34)coc2c1C	.	.	-2.6	5.0	.	.
